Several values for one entry are separate records, joined by “and”; a condition that tells them apart may be missing. Equal values may be shown once. Activity calls are given as the source filed them.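 The calls were made as follows, unless noted: active = mean z-score across replicates of 1.96 or higher in either the MELAS or the Rieske mutant cell line; inactive = the rest.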
Columns and labels:
[1] = polyglutamine-triggered caspase-3 activation inhibitors, cell-based (AID 1583); conditions: polyglutamine-induced caspase-3 activation, cell assay; stronger effect = higher value;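 tested at 10 µM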
[2] = suppressors of polyQ aggregation in yeast, 75Q-TubU reporter (AID 1593); conditions: Yeast 75Q polyglutamine aggregation reporter
[3] = inhibitors of mitochondrial cytochrome c release, biochemical, purified mitochondria (AID 1603); conditions: stronger effect = lower value;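 also: mouse liver mitochondria challenged with calcium chloride; signal normalized to the plate average as 100%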
[4] = inhibitors of polyQ protein aggregation (AID 1604); conditions: polyglutamine-induced protein aggregation inhibition assay; stronger effect = higher value; tested at 2.5 µM
[5] = enhancers of glutamate uptake in motor neurons, MN-1 cell line (AID 1612); conditions: MN-1 motor neuron cells, stronger effect = higher value;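 also: tested at 1 µM final; 0% = mean of DMSO vehicle wells on each plate; positive means more glutamate uptake than control and negative means less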
[6] = suppressors of polyglutamine aggregation in yeast, 75Q-TubH (AID 1616); conditions: S. cerevisiae 75Q-TubH polyglutamine aggregation suppression; stronger effect = higher value
[7] = stimulators of nuclear beta-catenin in C2C12, primary screen, imaging, WNT3A-conditioned medium, mouse C2C12, NPC library (AID 1117326; in the data active = nuclear beta-catenin stimulation mostly above about 4.2%, no sharp cut-off; inactive = mostly below about 10%); conditions: stronger effect = higher value
[8] = stimulators of insulin release from INS-1E, primary screen, cell-based, 5 mM glucose, NPC library (AID 1117329;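 active = compound raises insulin release from rat beta cells at 5 mM glucose, no numeric limit stated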); conditions: rat INS-1E insulin secretion, at 10 µM, stronger effect = higher value
[9] = growth inhibition of GSK3B-pretreated HCT116 cells – cell-based, CellTiter-Glo, 0.2 to 20 µM (AID 1117336;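 active = compounds lowering colon cancer cell viability after pretreatment blocking the GSK3B kinase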); conditions: HCT116 viability after GSK3B inhibitor, at 20 µM, stronger effect = higher value
[10] = inhibition of endothelial tube formation, primary screen, imaging, VEGF stimulated, CD31 staining, tube area, NPC library (AID 1117340;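 active = compound that reduces growth-factor-driven endothelial tube area in a mixed cell culture, no cutoff stated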); conditions: VEGF-stimulated ADSC/ECFC co-culture, at 10 µM, stronger effect = higher value
[11] = glucagon-like peptide 1 release enhancers, primary assay, NCI-H716 cell line, NPC library (AID 1117341;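 active = compound raises GLP1 secretion from the human gut endocrine cells, with no numeric limit stated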); conditions: NCI-H716 cells, at 10 µM, stronger effect = higher value
[12] = HCT116 colon cancer cell growth inhibition, primary screen, CellTiter-Glo luminescence, NPC library (AID 1117342;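 active = compounds that lower survival of HCT116 colon cancer cells in the luminescence readout, no numeric limit stated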); conditions: at 20 µM (top of the series)
[13] = CellTiter-Glo luminescent readout of SW480 viability loss, NPC library primary (AID 1117343;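 active = compounds that lower viability of the colon cancer cells in the luminescence readout, with no numeric limit stated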); conditions: CellTiter-Glo luminescence; at 20 µM (top of the series)
[14] = decreased DLD-1 cellular survival, CellTiter-Glo luminescent readout, NPC compound collection, primary HTS (AID 1117346;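 active = compounds that lower survival of DLD-1 colon cancer cells in the luminescence readout, no cutoff given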); conditions: DLD-1 viability, CellTiter-Glo luminescence; at 20 µM (top of the series)
[15] = molecular target: 6-phosphogluconate dehydrogenase, decarboxylating (Homo sapiens) (UniProt P52209); assay: 6PGD enzyme inhibitors, primary screen, biochemical, human, recombinant enzyme, NADPH absorbance (AID 1159550;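 active = at least 20% inhibition of 6-phosphogluconate dehydrogenase activity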); conditions: recombinant 6PGD, NADPH absorbance 341 nm; at 10 µM; stronger effect = higher value
[16] = differential killing of epithelial or mesenchymal cells, primary screen, imaging, PC-3E GFP, TEM4-18 mCherry, co-culture (AID 1345086;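 active = compounds killing one labelled cell type while sparing the other, by normalised counts and ratio limits, not self-fluorescent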;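 as to all read-outs here: cells exposed to compound for 72 h before imaging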;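 as to red/green cell ratio (normalised): normalised mesenchymal count divided by normalised epithelial count so high means epithelial killing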); conditions: imaging cell counts, at 1 µM; for red/green cell ratio (normalised): actives lie on both sides, counts scaled to control wells, 1 = unselective
[17] = survival rescue of mitochondrial mutant cells in low glucose, primary screen, MELAS cybrids, Rieske KO mouse fibroblasts, CellTiter-Glo (AID 1508586);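 also: z relative to plate mean and SD of compound and empty wells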
[18] = molecular target: NAD(+) hydrolase SARM1 (Homo sapiens) (UniProt Q6SZW1); assay: SARM1 TIR NADase inhibitors, cell lysate, NAD-Glo luminescence (AID 1508614;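 active = compound whose remaining NAD level is above about 45 nM, limit read from the data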;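 also: higher remaining NAD means stronger inhibition of SARM1 NADase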); conditions: SAM-TIR HEK293T lysate NADase, at 1 µM, stronger effect = higher value
[19] = molecular target: Mitogen-activated protein kinase 7 (Homo sapiens) (UniProt Q13164); assay: ERK5 transactivation activators in reporter cells, primary screen, cell-based, HTS (AID 1508626;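 active = luciferase signal above three times the same-plate solvent-only control wells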;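 also: luciferase driven by Gal4-ERK5 fusion binding five Gal4 sites before minimal TATA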); conditions: HeLa Gal4-ERK5 transactivation, 18 h, at 5 µM, stronger effect = higher value
[20] = measured here: epithelial PC-3E GFP cell survival
[21] = measured here: mesenchymal TEM4-18 mCherry cell survival
[22] = MELAS cybrid survival, CellTiter-Glo 48 h, stronger effect = higher value
[23] = Rieske KO mouse fibroblast survival, CellTiter-Glo 72 h

NAD(+) hydrolase SARM1 (Homo sapiens), sequence (Q6SZW1 whole entry, looked up, the tested form may be a part): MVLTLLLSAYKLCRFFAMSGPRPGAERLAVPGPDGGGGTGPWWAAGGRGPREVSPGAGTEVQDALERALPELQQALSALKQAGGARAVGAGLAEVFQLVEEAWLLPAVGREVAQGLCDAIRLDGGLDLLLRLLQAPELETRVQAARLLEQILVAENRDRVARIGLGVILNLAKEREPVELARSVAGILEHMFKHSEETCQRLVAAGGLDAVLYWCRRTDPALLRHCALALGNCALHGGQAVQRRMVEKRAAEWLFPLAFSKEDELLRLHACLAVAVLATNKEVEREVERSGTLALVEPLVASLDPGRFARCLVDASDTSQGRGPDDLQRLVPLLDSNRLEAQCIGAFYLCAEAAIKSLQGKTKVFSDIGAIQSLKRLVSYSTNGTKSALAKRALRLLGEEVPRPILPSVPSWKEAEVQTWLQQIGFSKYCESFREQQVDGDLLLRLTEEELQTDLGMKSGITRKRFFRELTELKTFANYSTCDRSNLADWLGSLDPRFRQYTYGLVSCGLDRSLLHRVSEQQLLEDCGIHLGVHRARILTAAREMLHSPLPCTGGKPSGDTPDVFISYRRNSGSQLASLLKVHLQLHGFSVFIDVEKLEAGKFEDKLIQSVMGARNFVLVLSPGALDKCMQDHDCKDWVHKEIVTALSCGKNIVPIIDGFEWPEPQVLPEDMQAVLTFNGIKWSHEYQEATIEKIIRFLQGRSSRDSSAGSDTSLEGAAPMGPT
Mitogen-activated protein kinase 7 (Homo sapiens), sequence (Q13164 whole entry, looked up, the tested form may be a part): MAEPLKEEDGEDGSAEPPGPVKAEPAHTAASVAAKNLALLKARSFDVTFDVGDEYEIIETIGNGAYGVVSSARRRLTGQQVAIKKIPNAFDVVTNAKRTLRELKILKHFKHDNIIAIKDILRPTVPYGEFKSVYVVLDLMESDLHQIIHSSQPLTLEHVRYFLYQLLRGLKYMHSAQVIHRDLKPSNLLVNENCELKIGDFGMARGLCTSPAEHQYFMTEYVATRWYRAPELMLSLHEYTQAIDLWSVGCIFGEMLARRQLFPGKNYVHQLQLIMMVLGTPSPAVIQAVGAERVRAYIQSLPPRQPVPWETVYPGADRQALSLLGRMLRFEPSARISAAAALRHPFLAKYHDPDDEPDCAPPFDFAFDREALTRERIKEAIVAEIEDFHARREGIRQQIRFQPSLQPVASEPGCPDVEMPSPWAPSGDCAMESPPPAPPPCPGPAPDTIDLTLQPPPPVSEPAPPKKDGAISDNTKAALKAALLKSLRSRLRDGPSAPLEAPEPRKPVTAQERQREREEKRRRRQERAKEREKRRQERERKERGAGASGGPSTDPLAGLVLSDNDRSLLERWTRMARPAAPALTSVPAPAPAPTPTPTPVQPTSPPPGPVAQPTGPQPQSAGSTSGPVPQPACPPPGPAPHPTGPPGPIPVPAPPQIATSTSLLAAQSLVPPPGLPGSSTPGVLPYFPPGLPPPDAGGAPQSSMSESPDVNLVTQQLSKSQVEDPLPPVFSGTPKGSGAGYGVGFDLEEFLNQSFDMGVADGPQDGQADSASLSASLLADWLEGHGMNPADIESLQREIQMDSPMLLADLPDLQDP
6-phosphogluconate dehydrogenase, decarboxylating (Homo sapiens), sequence (P52209 whole entry, looked up): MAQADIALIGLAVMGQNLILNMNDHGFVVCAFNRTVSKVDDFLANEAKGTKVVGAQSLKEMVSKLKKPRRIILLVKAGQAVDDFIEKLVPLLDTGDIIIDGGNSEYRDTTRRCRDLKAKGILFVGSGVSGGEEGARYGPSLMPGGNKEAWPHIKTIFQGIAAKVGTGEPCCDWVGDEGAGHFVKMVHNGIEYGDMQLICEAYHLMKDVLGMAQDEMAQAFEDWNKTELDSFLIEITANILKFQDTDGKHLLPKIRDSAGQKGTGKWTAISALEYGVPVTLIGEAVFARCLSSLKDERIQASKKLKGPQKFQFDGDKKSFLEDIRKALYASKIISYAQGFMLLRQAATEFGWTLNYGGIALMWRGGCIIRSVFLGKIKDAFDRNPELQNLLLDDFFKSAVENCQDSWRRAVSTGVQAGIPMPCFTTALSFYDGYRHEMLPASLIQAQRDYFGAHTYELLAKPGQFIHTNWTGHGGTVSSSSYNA

SMILES: CN1C(C(=O)Nc2ccccn2)=C(O)c2ccccc2S1(=O)=O
- inhibition [1]: -2.37%
- score [2]: 0.27
- cytochrome c release ratio [3]: 1.16
- inhibition of aggregation [4]: 83.1%
- glutamate uptake change [5]: -13.7%
- aggregation suppression score [6]: 0.134
- nuclear beta-catenin stimulation ([7]; at 10 µM): 6.3% (inactive)
- nuclear beta-catenin stimulation ([7]; stimulation, at 2 µM): 0.5%
- insulin secretion stimulation [8]: -2.9% (inactive)
- viability decrease [9]: -12.7% (inactive)
- tube area decrease [10]: 3.1% (inactive)
- GLP1 secretion stimulation [11]: 1.4% (inactive)
- inhibition of viability [12]: -10.9% (inactive)
- viability decrease (inhibition) [13]: 15.6% (inactive)
- viability decrease (inhibition) [14]: 12.8% (inactive)
- inhibition [15]: 7.63% (inactive)
- red/green cell ratio (normalised) [16]: 1.3 (inactive)
- normalised cell number [16, 20]: 0.96
- normalised cell number [16, 21]: 1.24
- z-score [17, 22]: -0.176 (inactive) and -0.255 (inactive) and -0.0452 (inactive)
- z-score [17, 23]: 0.725 and -0.177 and -0.896
- remaining NAD [18]: 10 nM (inactive)
- luciferase signal [19]: 56 AU (inactive)

SMILES: COC(=O)c1ccc(O)cc1
- nuclear beta-catenin stimulation ([7]; at 10 µM): 1.3% (inactive)
- nuclear beta-catenin stimulation ([7]; stimulation, at 2 µM): 0.3%
- insulin secretion stimulation [8]: -1.8% (inactive)
- viability decrease [9]: -8.75% (inactive)
- tube area decrease [10]: 4.5% (inactive)
- GLP1 secretion stimulation [11]: 0.6% (inactive)
- inhibition of viability [12]: -9.8% (inactive)
- viability decrease (inhibition) [13]: 18.8% (inactive)
- viability decrease (inhibition) [14]: -6.75% (inactive)

SMILES: CC1=C(CC(=O)O)c2cc(F)ccc2/C1=C\c1ccc(S(C)=O)cc1 (stereo not given)
- inhibition [1]: 12.6%
- score [2]: 0.78
- cytochrome c release ratio [3]: 0.97
- inhibition of aggregation [4]: 78.9%
- glutamate uptake change [5]: 3.54%
- aggregation suppression score [6]: 1.01
- nuclear beta-catenin stimulation ([7]; at 10 µM): -1.5% (inactive)
- nuclear beta-catenin stimulation ([7]; stimulation, at 2 µM): 0.2%
- insulin secretion stimulation [8]: 0.2% (inactive)
- viability decrease [9]: -51.5% (inactive)
- tube area decrease [10]: 15.7% (inactive)
- GLP1 secretion stimulation [11]: -1.1% (inactive)
- inhibition of viability [12]: -9.1% (inactive)
- viability decrease (inhibition) [13]: 15% (inactive)
- viability decrease (inhibition) [14]: -23.3% (inactive)
- inhibition [15]: 2.79% (inactive)
- red/green cell ratio (normalised) [16]: 1.2 (inactive)
- normalised cell number [16, 20]: 0.35
- normalised cell number [16, 21]: 0.43
- z-score [17, 22]: -0.637 (inactive)
- z-score [17, 23]: 0.215
- remaining NAD [18]: 10 nM (inactive)
- luciferase signal [19]: 56 AU (inactive)
